Compound activity: PubChem BioAssay, National Center for Advancing Translational Sciences (NCATS)
Nrf2 inh – inhibitors of Nrf2 signaling; A549 ARE-Fluc reporter, luciferase luminescence, 18-24 h; Potency, µM (top dose mostly 46 µM), usual class: inhibitors; 360,000 tested, 2.1% active; AID 504444; also: nearly all actives have a fitted effect of over 60% in size
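Concentration-response testing used A549 ARE_Fluc cells at 5000 cells/well. Following an 18-24 h compound incubation, viability was read by fluorescence (Ex 405/Em 525) and luciferase output by luminescence.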
Nrf2 activator – activates Nrf2 signaling. AREc32 ARE-luciferase reporter (MCF7-derived line), luminescence, 24 h. Potency, µM (top dose mostly 46.1 µM), actives largely listed as activators. 410,000 tested, 0.31% active. AID 624171; also: nearly all actives have a fitted effect of over 65% in size
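Luciferase luminescence (Steady-Glo, 30 min at room temperature) served as the read-out of ARE activation in AREc32 cells treated with compounds for 24 hr at 37 deg C.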
A549 tox – A549 cytotoxicity, counter-screen for Nrf2 inhibitors. A549 ARE-Fluc cells, CellTiter-Fluor viability, 18-24 h. Potency, µM (highest dose often 46 µM), hits mostly inhibitors. 390,000 tested, 0.16% active
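A549 ARE-Fluc cells in 5% FBS OPTI-MEM, 5000 cells/well, rested 2 h then exposed to compounds in concentration-response for 18-24 h at 37 °C. Viability by CellTiter-Fluor fluorescence (Ex 405/Em 525) after 30 min; luciferase luminescence (BugLite, 15 min, RT) read afterwards.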
Rango complex inh – prevents formation of the Rango-importin beta complex. Q14974. Rango CFP/YFP FRET sensor + importin beta, 45 min. Potency, µM (doses to about 92.2 µM). 340,000 tested, 0.031% active; calls by dose curve; also: nearly all actives have a fitted effect of over 15% in size
Target sequence (Q14974 whole entry, looked up): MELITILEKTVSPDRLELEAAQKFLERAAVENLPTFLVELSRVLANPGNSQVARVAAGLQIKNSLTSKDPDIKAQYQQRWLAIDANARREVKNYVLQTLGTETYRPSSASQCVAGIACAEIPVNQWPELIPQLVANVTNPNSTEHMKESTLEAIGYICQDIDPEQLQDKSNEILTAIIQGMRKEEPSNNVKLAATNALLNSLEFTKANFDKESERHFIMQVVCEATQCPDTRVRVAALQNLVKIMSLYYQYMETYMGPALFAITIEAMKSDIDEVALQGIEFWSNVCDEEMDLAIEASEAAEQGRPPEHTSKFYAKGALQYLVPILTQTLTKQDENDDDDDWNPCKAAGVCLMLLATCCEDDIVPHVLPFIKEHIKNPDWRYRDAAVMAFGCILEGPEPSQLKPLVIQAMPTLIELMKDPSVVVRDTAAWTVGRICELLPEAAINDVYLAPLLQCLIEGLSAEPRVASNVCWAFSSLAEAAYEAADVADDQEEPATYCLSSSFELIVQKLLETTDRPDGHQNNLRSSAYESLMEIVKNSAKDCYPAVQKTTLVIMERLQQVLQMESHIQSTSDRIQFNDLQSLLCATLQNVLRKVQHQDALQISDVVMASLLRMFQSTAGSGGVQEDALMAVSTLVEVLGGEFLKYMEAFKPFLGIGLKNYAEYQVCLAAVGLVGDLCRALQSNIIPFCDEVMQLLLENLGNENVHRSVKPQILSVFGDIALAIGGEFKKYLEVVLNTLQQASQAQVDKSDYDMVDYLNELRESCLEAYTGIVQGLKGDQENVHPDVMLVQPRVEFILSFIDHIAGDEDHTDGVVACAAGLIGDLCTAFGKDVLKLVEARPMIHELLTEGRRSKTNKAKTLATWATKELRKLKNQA
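FRET biosensor (snurportin 1 IBB flanked by EYFP and cerulean), 50 nM, with compound 5 min, then 0.125 microM importin beta in PBS, 1 mM DTT, 0.02% Tween-20, 0.1% BSA. CFP/YFP ratio read after 45 min at room temperature; pre-read flags interference.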
Rango dissoc inh – prevents RanGTP from dissociating the Rango-importin beta complex | Biochemical FRET Rango-importin beta, RanGTP-induced dissociation | Potency, µM (titrated, usually from 46.1 µM) | 340,000 tested, 0.071% active; calls by dose curve; also: nearly all actives have a fitted effect of over 45% in size
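Compounds preincubate 5 min with complex of recombinant Rango and importin beta in PBS with 1 mM DTT. Ran (0.6 uM) loaded with 2 mM GTP plus 0.2 uM RCC1 starts dissociation; FRET is recorded 45 min later.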
A number is an active result; [ ] = another dose, or the depositor's remark. Rows were chosen to be rich in hits. Some 2.3% of all compounds tested hit in one or more screens of this group. Unless noted, calls follow the shape of the dose curve; as a rule, active = well fitted curve in the direction sought with a large enough effect; inconclusive = small, poorly fitted or top-dose-only effect, or another doubt; inactive = no such curve, though single readings can be large; an effect the other way counts as inactive or inconclusive.

For CC1CCN(CC2C(=O)O[C@@H]3C[C@@]4(C)CCC[C@H](C)C4=C[C@H]23)CC(C)(C)C1 (some centres undefined) the results were Nrf2 inh inactive, Nrf2 activator 8.9µM, A549 tox inactive, Rango complex inh inactive and Rango dissoc inh inactive.
`O=C(c1ccc(COc2ccc(Cl)cc2)o1)N1CCN(Cc2ccc3c(c2)OCO3)CC1` gave Nrf2 inh 23.1µM, Nrf2 activator inactive, A549 tox inactive, Rango complex inh inactive and Rango dissoc inh inactive.
COc1ccccc1C(=O)Nc1ccc(S(=O)(=O)N2CCC(C)CC2)cc1 was read as Nrf2 inh 23.1µM, Nrf2 activator inactive, A549 tox inactive, Rango complex inh inactive and Rango dissoc inh inactive.
For CC(=O)Nc1ccc(NC(=S)NC(=O)/C=C/c2ccc(Cl)cc2)cc1 the results were Nrf2 inh inconclusive, Nrf2 activator inactive, A549 tox inactive, Rango complex inh inactive and Rango dissoc inh inactive.
For COc1ccccc1/C=C/C(=O)c1cc(Br)ccc1OC(=O)c1ccco1 the results were Nrf2 inh 25.9µM, Nrf2 activator inactive, A549 tox inconclusive, Rango complex inh inactive and Rango dissoc inh inactive.
`COc1ccc(CNC(=O)Cn2c(=O)cc(C)c3c(C)nn(-c4cccc(Cl)c4C)c32)cc1` gave Nrf2 inh inactive, Nrf2 activator inactive and A549 tox inactive.
Cc1ccc(S(=O)(=O)c2nc(-c3cccs3)oc2SC(C)C)cc1 was read as Nrf2 inh inactive[9.27 µM], Nrf2 activator inactive and A549 tox inactive.
Screening C#CC(=O)N(c1ccc(OC)cc1OC)C(C(=O)NC1CCCC1)c1cccs1 (centres undefined) returned Nrf2 inh inactive, Nrf2 activator inconclusive, A549 tox inactive, Rango complex inh inactive and Rango dissoc inh inactive.
`O=C(Nc1ncc(Cc2ccccc2)s1)C1CCN(C(=O)c2ccco2)CC1` gave Nrf2 inh 20.6µM and A549 tox inactive.
Cc1ccc(C)c(Nc2nn3c(=O)c4ccc(C(=O)NCc5cccs5)cc4nc3s2)c1 was read as Nrf2 activator inactive and A549 tox inconclusive.
`CCCCOc1ccc(C(=O)NN2C(=O)NC3(CCCCC3)C2=O)cc1OC` gave Nrf2 inh inactive, Nrf2 activator inactive, A549 tox inactive, Rango complex inh inactive and Rango dissoc inh inactive.
Screening CCn1cc(C(=O)N2CCN(c3ccccc3OC)CC2)c(=O)c2cc(S(=O)(=O)N3CCCCC3)ccc21 returned Nrf2 inh inactive, Nrf2 activator inactive and A549 tox inactive.
`Cc1nc2ccccc2n1Cc1ccccc1` gave Nrf2 inh 20.6µM, Nrf2 activator inactive, A549 tox inactive, Rango complex inh inactive and Rango dissoc inh inactive.
Screening COc1cccc(Cl)c1NC(=O)N1CCN(c2cc(C)nc3ccccc23)CC1 returned Nrf2 inh 23µM, Nrf2 activator inactive, A549 tox inconclusive, Rango complex inh inactive and Rango dissoc inh inactive.
COc1cc(SC)ccc1C(=O)N1CCN(Cc2ccc3c(c2)OCO3)CC1 was read as Nrf2 inh 14.6µM, Nrf2 activator inactive, A549 tox inactive, Rango complex inh inactive and Rango dissoc inh inactive.
`CN(C(=O)c1cc2c(s1)-c1ccc(Cl)cc1SC2)c1cccc(C(F)(F)F)c1` gave Nrf2 inh inconclusive, Nrf2 activator inactive and A549 tox inactive.
Screening O=C(CSc1nnc(-c2ccccc2Br)n1-c1ccccc1)c1ccc(F)cc1 returned Nrf2 inh 18µM, Nrf2 activator inactive and A549 tox inconclusive.
For COc1cc2c(cc1OC)C(C)N(C(=O)c1cc3c(C)cc(C)cc3[nH]1)CC2 (centres undefined) the results were Nrf2 inh 15µM, Nrf2 activator inactive, A549 tox inactive, Rango complex inh inactive and Rango dissoc inh inactive.
CCC(C)NC(=O)c1cn(CC)c2ccc(S(=O)(=O)N3CCc4ccccc4C3)cc2c1=O (centres undefined) was read as Nrf2 inh 23µM, Nrf2 activator inactive and A549 tox inactive.
`COc1cc(CNC(=O)c2cc(-c3ccccc3)n[nH]2)cc(OC)c1OC` gave Nrf2 inh inactive, Nrf2 activator inactive and A549 tox inactive.
Screening CCc1nn(-c2ccccc2)c2c1-c1cc(OC)c(OC)cc1C1(N2)C(=O)Nc2ccccc21 (centres undefined) returned Nrf2 inh inactive, Nrf2 activator inactive, A549 tox inactive, Rango complex inh inconclusive and Rango dissoc inh 16µM.
For COc1ccc(NC(=O)CN(C)C(=O)C2(c3ccccc3)CCCC2)cc1 the results were Nrf2 inh 8.2µM, Nrf2 activator inactive, A549 tox inactive, Rango complex inh inactive and Rango dissoc inh inactive.
Screening CC(C)(C)c1ccc(C(=O)Nc2cccc3c(=O)[nH][nH]c(=O)c23)cc1 returned Nrf2 inh inconclusive, Nrf2 activator inactive, A549 tox inactive, Rango complex inh inconclusive and Rango dissoc inh inconclusive.
Screening CCN(CC)S(=O)(=O)c1ccc2oc(C(=O)NCc3ccc(C)cc3)c(C)c2c1 returned Nrf2 inh 16µM, Nrf2 activator inactive, A549 tox inactive, Rango complex inh inactive and Rango dissoc inh inactive.
O=C(c1ccc(Br)cc1)N1CCC(C(=O)N2CCN(Cc3ccccc3)CC2)CC1 was read as Nrf2 inh inactive, Nrf2 activator inactive, A549 tox inactive, Rango complex inh inactive and Rango dissoc inh inactive.
Screening CSCCNC(=O)C1(C)CCN1C(=O)CCc1ccccc1 (centres undefined) returned Nrf2 activator inactive[9.22 µM].
O=[N+]([O-])c1ccc(C=NNc2ccccc2)cc1 was read as Nrf2 inh inactive, Nrf2 activator inactive, A549 tox inactive, Rango complex inh inactive and Rango dissoc inh inactive.
`COc1cc(/C=C2\C(=N)N3N=C(S(C)(=O)=O)SC3=NC2=O)ccc1OC(=O)c1ccco1` gave Nrf2 inh inactive, Nrf2 activator inactive, A549 tox inactive, Rango complex inh inconclusive and Rango dissoc inh 5.8µM.
`CN(CC(=O)Nc1ccc(F)cc1)C(=O)C1CCN(S(=O)(=O)c2ccc3c(c2)OCCO3)CC1` gave Nrf2 inh inconclusive, Nrf2 activator inactive, A549 tox inactive, Rango complex inh inactive and Rango dissoc inh inactive.
For COc1cc2c(cc1NC(=O)c1ccccc1F)CCCC2 the results were Nrf2 inh inconclusive, Nrf2 activator 3.2µM, A549 tox inactive, Rango complex inh inactive and Rango dissoc inh inactive.
Screening COc1cc(C(=O)Nc2ccc3oc(-c4ccccc4)nc3c2)cc(OC)c1OC returned Nrf2 inh 21µM, Nrf2 activator inactive and A549 tox inconclusive.
Screening COc1ccccc1C(=O)Nc1ccc(S(=O)(=O)N2CCOCC2)cc1 returned Nrf2 activator inactive, A549 tox inactive, Rango complex inh inactive and Rango dissoc inh inactive.
For Cc1sc2ncnc(N3CCC(C(=O)NNC(=O)c4ccccc4Cl)CC3)c2c1C the results were Nrf2 inh 16.4µM, Nrf2 activator inactive, A549 tox inactive, Rango complex inh inactive and Rango dissoc inh inactive.
For Cc1ccc(C(=O)N2CCN(c3ccc(NC(=O)COc4ccccc4C)cc3)CC2)cc1 the results were Nrf2 inh 21µM, Nrf2 activator inactive, A549 tox inconclusive, Rango complex inh inactive and Rango dissoc inh inactive.
